In the supplement of paper PMC4840960:

Tested on: E18 rat cortical neuron-glia co-culture
Assay: myelination (MBP fiber length per Olig2+ nucleus), % of 1 µM DAPT response (DMSO = 0) (% of DAPT); higher = more myelination, active = 50 or more
Conditions: 5 µM; treatment time: 8 days (DIV5-DIV13)
Summary of the method: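 The myelination value was the continuous straight MBP fiber length per Olig2+ nucleus, scaled between 0.1 % DMSO (0) and a 1 µM positive control (100). It was measured in primary E18 rat cortical co-cultures treated with library compounds at 1 or 5 µM in myelination medium from DIV5 through DIV13. Cells were fixed in 4 % paraformaldehyde and stained for MBP, Olig2 and DAPI, and four 10X fields per well were imaged in duplicate wells.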

myelination, inactive:
CN/C(=N\CCSCc1nc[nH]c1C)NC#N [Cimetidine] -6.66
CCCCNC(=O)NS(=O)(=O)c1ccc(C)cc1 [Tolbutamide] -4.03
CN1CCC[C@H]1c1cccnc1 [Nicotine] 2.28
NC(=O)OCC(COC(N)=O)c1ccccc1 [Felbamate] -10.2
NS(=O)(=O)c1cc2c(cc1C(F)(F)F)NCNS2(=O)=O [Hydroflumethiazide] -13.7
Nc1nc2ccc(Cl)cc2c2nc(-c3ccco3)nn12 -3.25
